# Data reported in PubChem BioAssay AID686971 (National Center for Advancing Translational Sciences (NCATS), 2013).
# Out of some 360,000 compounds screened, about 7,500 (2.1%) were called active. Another 8% or so got no clear call; they are omitted. Calls come from the whole dose curve; as a rule, active = well fitted cell-killing curve with a large enough effect; inconclusive = small, poorly fitted or top-dose-only effect, or effect the other way, or another doubt; inactive = no such curve, though single readings can be large or run the other way. The sample as a whole holds a higher share of actives than the screen did.
# Experiment: qHTS for induction of synthetic lethality in tumor cells producing 2HG: qHTS for the HT-1080-IDH1KD cell line;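 for activity, negative = toxicity: 0% = DMSO wells and -100% = cell-free medium wells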
# Conditions: HT-1080 IDH1 knockdown viability, ATP luminescence, 48 h; series mostly up to 46.1 µM; activity, negative = toxicity: at the top concentration
# In short: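 Cytotoxicity counter-line: IDH1KD HT-1080, 48 h, CellTiter-Glo. Curves classed by r2, magnitude and activity.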
# Potency is the fitted concentration of half-maximal effect.
SMILES,"activity, negative = toxicity",Potency
O=C(Nc1ccncc1)c1ccc(Cl)c([N+](=O)[O-])c1,7.37% (inactive),–
CC(=O)Nc1ccc(NC(=O)COC(=O)c2ccccc2C(=O)c2ccccc2)cc1,-3.82% (inactive),–
Nc1c(C(=O)NCc2ccccc2)nnn1Cc1cccc(Cl)c1,–,14.6 µM (active)
CC1(C)OC(=O)C2=C(C[C@@H](C3CCCC3)O[C@@H]2c2ccc(Cl)cc2)O1,8.76% (inactive),–
Cc1ccc(C)n1NC(=O)c1ccc([N+](=O)[O-])cc1,-6.65% (inactive),–
O=C1C=C(c2ccc(Cl)cc2)C(=O)N1Nc1ccccc1,–,18.4 µM (active)
CCC(=C/c1sc2ccc3ccccc3c2[n+]1C)/C=C1\Sc2ccc3ccccc3c2N1C,–,5.17 µM (active)
COc1ccc(C)cc1S(=O)(=O)N1CCN(S(=O)(=O)c2cc(C(=O)O)ccc2C)CC1,9.87% (inactive),–
COC(=O)C[C@H]1C[C@@H]2c3cc(N(C)C)ccc3O[C@@H]2[C@H](CO)O1,8.05% (inactive),–
O=C(CC(CC(=O)c1ccccc1)c1ccco1)c1ccccc1,0.921% (inactive),–
CCC(O)C1CCN(Cc2cn(-c3ccc(OC)cc3)nc2-c2cccc(F)c2)CC1 (centres undefined),–,14.6 µM (active)
CC1CN(C(=O)c2ccc([N+](=O)[O-])s2)CC(C)O1 (centres undefined),2.25% (inactive),–
CCC(C(=O)Nc1c(C)cccc1C)n1c(-c2cc(C)cs2)nc2ccccc21 (centres undefined),-20.4% (inactive),–
CCc1ccccc1NC(=O)CSc1nnc([C@@H](NC(=O)OC(C)(C)C)C(C)CC)o1 (some centres undefined),6.33% (inactive),–
O=C(/C=C/NNC(=O)c1cccc(Br)c1)c1ccccc1,-10.2% (inactive),–
CC1(C(=O)Nc2cccc3cccnc23)CCN1C(=O)CCC1CCCC1 (centres undefined),-9.67% (inactive),–
O=C(Nc1ccc2nc3n(c(=O)c2c1)CCCC3)c1ccc(Cl)nc1,14.3% (inactive),–
CCOc1ccccc1NC(=O)Cn1nnc(C(=O)NCc2cccs2)c1N,–,0.411 µM (active)
Cc1ccccc1OS(=O)(=O)c1cccc([N+](=O)[O-])c1,8.36% (inactive),–
O=S1(=O)CC(N2CCN(CCO)CC2)CN1Cc1cn(Cc2ccc(Cl)cc2)nn1 (centres undefined),6.6% (inactive),–
CNc1cncc(-c2cccc(C(=O)N3CCOCC3)c2)n1,7.17% (inactive),–
COc1cc2nc(Cl)nc(NC3CC3)c2cc1OC,-9.28% (inactive),–
CN(/N=C/c1ccccc1)C(=S)c1ccccc1,-5.97% (inactive),–
CC(=O)Nc1cnc(-c2ccc(O)cc2C)cn1,-2.01% (inactive),–
CCCNC(=O)C1CC(=O)N(c2ccc(OCc3ccccc3)cc2)C1 (centres undefined),-6.41% (inactive),–

SMILES,"activity, negative = toxicity",Potency
COc1cccc(NC(=O)C2(C)CCN2C(=O)CCC2CCCC2)c1 (centres undefined),-5.46% (inactive),–
Cc1cc(N)n2nc(-c3ccc(C(C)(C)C)cc3)cc2n1,–,20.6 µM (active)
COc1ccccc1NC(=O)C1CCCN1S(=O)(=O)c1ccc(Cl)cc1 (centres undefined),-1.61% (inactive),–
COc1ccc(Br)cc1/C=N/Nc1ccc(Cl)c(C(=O)O)c1,-10.5% (inactive),–
COc1cccc(C(=O)Nc2ccc3nc4n(c(=O)c3c2)CCCCC4)c1,-9.88% (inactive),–
COc1ccc(Nc2ccc3ccccc3c2)cc1,-22.5% (inactive),–
O=[N+]([O-])c1ccccc1S(=O)(=O)Nc1cccc2cccnc12,–,11.6 µM (active)
CCOC(=O)C(C(=O)c1ccccc1)C(c1ccccc1)c1nccc2ccccc12 (centres undefined),-3.68% (inactive),–
COC(=O)c1ccc(C2CC(=O)Nc3cc(OC)c(OC)cc32)cc1 (centres undefined),-7.3% (inactive),–
Cc1ccc(S(=O)(=O)N[C@H](CO)C(C)C)cc1,26.3% (inactive),–
Cc1ccc(NNC(=O)C2CCC2)cc1C,–,7.31 µM (active)
CCCOc1ccc(C2NC(=O)NC(c3ccccc3)=C2C(C)=O)cc1OCC (centres undefined),-22.4% (inactive),–
COc1ccc(-c2ccc(C(=O)NCCN3CCOCC3)c3occc23)c(C)c1,–,18.4 µM (active)
Cc1ccc(Cc2cnc(N)s2)o1,-24.2% (inactive),–
Cc1ccc(CCNC(=O)CN2C(=O)CSc3ccc(S(=O)(=O)N4CCOCC4)cc32)cc1,0.335% (inactive),–
COC(=O)C1C(=O)NCC1c1ccc(C)cc1 (centres undefined),15.5% (inactive),–
O=C(NCc1cccnc1)c1cc(C2CCCN(C(=O)C3CCCCC3)C2)on1 (centres undefined),0.399% (inactive),–
CCOC(=O)C1CCCN(C(=O)/C=C/c2ccc(OC)cc2)C1 (centres undefined),-3.51% (inactive),–
CSc1ccccc1C(=O)Nc1cccc(C(C)=O)c1,-6.03% (inactive),–
Cc1ccc(SCC(=O)N2CCN(c3ccc(F)cc3)CC2)cc1,17.4% (inactive),–
O=C(NCCc1ccc(Cl)cc1)c1cccc(N2CCCC2=O)c1,-1.86% (inactive),–
Cc1sc2nc(-c3ccccc3F)oc(=O)c2c1C,0.555% (inactive),–
COc1ccc2c(c1)C(C)=CC(C)(C)N2C(=O)CNCc1ccc2c(c1)OCO2,–,8.91 µM (active)
CC1C(=O)N(Cc2cn(CC3CCCCC3)nn2)CCS(=O)(=O)N1Cc1ccc(-c2cccc(N(C)C)c2)cc1 (centres undefined),-17.4% (inactive),–
CCCC/C=C/c1cccc2nncn12,0.514% (inactive),–

SMILES,"activity, negative = toxicity",Potency
Cc1cccc(NC(=O)COC(=O)c2ccccc2OCc2cccc(Br)c2)c1,9.94% (inactive),–
CCCOC(=O)c1[nH]c2c(c1C)C(=O)CC(c1cccs1)C2 (centres undefined),–,0.651 µM (active)
COC(=O)[C@]12CCCCC=C1N(Cc1cccc3ccccc13)C(=O)[C@H](CC(=O)N1CCOCC1)C2,-1.79% (inactive),–
CCN1C(=O)[C@@H]2[C@@H]3CN(S(=O)(=O)c4ccccc4C)[C@@H](c4ccc(Cl)cc4)[C@@H]3C(=O)C[C@@H]2C1=O,4.33% (inactive),–
CC(C)(O)C#Cc1ccc(CN2CCC(CO)(CCc3ccccc3)CC2)cc1,-15% (inactive),–
COc1ccc(CNC(=O)CCn2cccc2)cc1,18% (inactive),–
O=C(NCCc1ccccc1)C1CCN(S(=O)(=O)c2ccc(Br)s2)CC1,-5.3% (inactive),–
COc1ccc(C2CC(c3ccccc3)=NN2C(=O)COC(=O)COc2ccccc2)cc1 (centres undefined),-0.202% (inactive),–
Cc1ccc(OCC(=O)Nc2ccc(N3CCN(C(=O)c4ccco4)CC3)cc2)c(C)c1,-11.4% (inactive),–
c1ccc(CNCc2ccc(CNCc3ccccc3)cc2)cc1,-9.72% (inactive),–
O=c1[nH]c2cccnc2n(CCNc2ncc(C(F)(F)F)cc2Cl)c1=O,-16.6% (inactive),–
O=C(CCCN1CCc2[nH]c3ccc(F)cc3c2C1)c1ccc(F)cc1,–,20.6 µM (active)
Cc1ccc(-n2ncc3c2CCCC3NC(=O)c2cnccn2)cc1C (centres undefined),-13.4% (inactive),–
Cn1c(NC(=O)c2ccccc2)nc2ccccc21,-20% (inactive),–
COc1ccc(C(=O)N2CC3(C)CC2CC(C)(C)C3)cc1OC (centres undefined),-4.16% (inactive),–
O=C(C(=O)N1CCN(c2ccccc2)CC1)c1ccc2c(c1)OCO2,11% (inactive),–
O=C1C(=O)N(c2ccccc2)C(c2ccccc2)C1c1ccccc1 (centres undefined),-0.624% (inactive),–
O=C(NC1CCN(Cc2ccccc2)CC1)c1cc(Br)c(Br)[nH]1,-5.71% (inactive),–
COc1ccc(-c2cc(NC=O)c3ncc(-c4ccccc4)n3c2)cc1OC,–,16.4 µM (active)
CC1(C)CCc2cc(S(=O)(=O)N3CCN(c4nc(-c5cccs5)nc5ccccc45)CC3)ccc2O1,5.15% (inactive),–
CCCOc1cccc(C(=O)NCCCNC(=O)c2cccnc2)c1,0.556% (inactive),–
Cc1cc(NC(=O)c2ccc(F)cc2)ccc1NC(=O)c1ccco1,-14.9% (inactive),–
CC(C)CNC(=O)C1(C)CCCN1C(=O)CSc1ccccc1 (centres undefined),0.548% (inactive),–
O=C1c2cccc3c([N+](=O)[O-])ccc(c23)C(=O)N1CC1CCCO1 (centres undefined),–,18.4 µM (active)
COc1cc2c(cc1OC)CN(C(=O)c1cc(=O)c3ccccc3o1)CC2,–,5.8 µM (active)

SMILES,"activity, negative = toxicity",Potency
CCOCCCn1c(NN)nc2ccccc2c1=O,4.05% (inactive),–
Cc1ccc(S(=O)(=O)C2(S(=O)(=O)c3ccc(C)cc3)CCCC2)cc1,–,11.6 µM (active)
Cn1ncc([N+](=O)[O-])c1C(=O)Nc1cc(Cl)ccc1Cl,-2.97% (inactive),–
Cc1ccc(S(=O)(=O)N2CCCCC2)cc1NC(=O)CCNC(=O)c1ccccc1Cl,3.61% (inactive),–
CC(C)N1C(=O)c2ccccc2NC(=O)C1C(=O)NCc1cccs1 (centres undefined),25.2% (inactive),–
CCN(CC)CCN(C)C(c1ccnc2ccccc12)c1nnnn1-c1ccc2c(c1)OCCO2 (centres undefined),-2.65% (inactive),–
NC(N)=N/N=C/c1ccc(Cl)c([N+](=O)[O-])c1,–,23.1 µM (active)
O=C1OCCOC2CCCc3oc(-c4ccccc4)c1c32 (centres undefined),6.75% (inactive),–
COC(=O)C1=C(Nc2ccc(OC)cc2)C=C(C)C(C(=O)OC)C1c1ccc(C)cc1 (centres undefined),-3.99% (inactive),–
CSCc1nnc(NC(=O)c2ccc(S(=O)(=O)N3CCCCC3C)cc2)o1 (centres undefined),-20.2% (inactive),–
O=C(NNC(=O)C1CCC1)c1ccccc1,4.36% (inactive),–
CC1(C(=O)O)CCCN(C(=O)/C=C/c2ccccc2)C1 (centres undefined),16.9% (inactive),–
CCOC(=O)C1CCN(c2c(Nc3cc(C)cc(C)c3)c(=O)c2=O)CC1,–,4.61 µM (active)
CCCOc1ccc(F)cc1-c1cc(C(=O)NCc2ccc(F)cc2)[nH]n1,-15.1% (inactive),–
COc1ccc(OCC(O)CN(C)C(=O)C(C)Oc2ccccc2)cc1 (centres undefined),-2.85% (inactive),–
CC1(Oc2cccc(F)c2)CCN(Cc2ccccc2OC(F)F)C1 (centres undefined),15.1% (inactive),–
Cc1cc2oc(=O)cc(CN(C)Cc3ccccc3)c2cc1Cl,2.28% (inactive),–
OC(c1ccccc1)c1nc(-c2cnc3ccccc3c2)cs1 (centres undefined),-19.1% (inactive),–
COc1ccc(C(=O)N/N=C2\CCS(=O)(=O)c3ccc(F)cc32)cc1OC,–,20.6 µM (active)
OCCN1CCN(c2ncnc3c2ncn3[C@H]2CN(Cc3ccco3)C[C@@H](CO)O2)CC1,20.7% (inactive),–
COc1ccc(S(=O)(=O)N2CCC(C(=O)NCCC(=O)Nc3ccccc3OC)CC2)cc1,1.9% (inactive),–
O=C1CCC(=O)N1CCC(=O)N(C(=O)NC1CCCCC1)C1CCCCC1,-1.14% (inactive),–
CCOC(=O)c1cnn2c(SC)ncnc12,0.362% (inactive),–
COC(=O)c1cc(NC(=O)Cc2ccccc2[N+](=O)[O-])ccc1Cl,0.649% (inactive),–
